Read-out in assay [1]: TIMP metallopeptidase inhibitor 2 (TIMP2), TIMP2 (gene 7077)
As to the kind of experiment: BSK_KF3CT_TIMP2: BioMAP Diversity Plus: KF3CT Assay for TIMP metallopeptidase inhibitor 2 (TIMP2) Biomarker Activity (AID 2283071). The following applies: primary human keratinocytes with fibroblasts; actives raise or lower the signal. An outline of the steps:
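Co-culture of human primary keratinocytes and foreskin fibroblasts, measured 24 h after chemical dosing. TIMP-2 quantified by ELISA and fitted in both directions relative to DMSO. Cytotoxicity checked in parallel cultures by SRB total-protein staining.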

Read-out in assay [2]: Transforming growth factor beta 1 (TGFb1), TGFB1 (gene 7040)
As to the kind of experiment: BSK_KF3CT_TGFb1: BioMAP Diversity Plus: KF3CT Assay for Transforming growth factor beta 1 (TGFb1) Biomarker Activity (AID 2283072). The following applies: primary human keratinocytes with fibroblasts; actives raise or lower the signal. An outline of the steps: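 Human keratinocyte/foreskin fibroblast co-culture; TGF-b1 measured by ELISA 24 h after dosing, fitted bidirectionally versus DMSO. Cytotoxicity checked in parallel cultures by total protein (SRB staining, 560 nm).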

Read-out in assay [3]: C-C motif chemokine 2 (Homo sapiens) (UniProt P13500)
As to the kind of experiment: BSK_KF3CT_MCP1: BioMAP Diversity Plus: KF3CT Assay for Monocyte Chemoattractant Protein 1 (MCP1/CCL2) Biomarker Activity (AID 2283073). To be noted: primary human keratinocytes with fibroblasts; actives raise or lower the signal. An outline of the steps: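 ELISA read-out of MCP-1, 24 h post-dose, in primary human skin keratinocytes co-cultured with fibroblasts. Parallel SRB staining monitors cytotoxicity; changes fitted both directions relative to DMSO.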

Read-out in assay [4]: Matrix Metallopeptidase 9 (MMP9), MMP9 (gene 4318)
As to the kind of experiment: BSK_KF3CT_MMP9: BioMAP Diversity Plus: KF3CT Assay for Matrix Metallopeptidase 9 (MMP9) Biomarker Activity (AID 2283074).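 For AC50: MMP9 protein level quantified by ELISA in the co-culture.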 To be noted: primary human keratinocytes with fibroblasts; actives raise or lower the signal. An outline of the steps:
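Human keratinocyte and foreskin fibroblast co-culture exposed to chemicals for 24 h; MMP9 biomarker measured by ELISA, bidirectional fitting relative to DMSO; cytotoxicity tracked by SRB total protein staining in parallel cultures.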

Read-out in assay [5]: urokinase plasminogen activator (uPA), PLAU (gene 5328)
As to the kind of experiment: BSK_KF3CT_uPA: BioMAP Diversity Plus: KF3CT Assay for urokinase plasminogen activator (uPA) Biomarker Activity (AID 2283075). To be noted: primary human keratinocytes with fibroblasts; actives raise or lower the signal. A digest of the protocol: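 Primary human keratinocyte/foreskin fibroblast co-culture exposed to chemical; uPA measured by ELISA at 24 h. Bidirectional fit versus DMSO, with parallel SRB total-protein staining for cytotoxicity.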

Read-out in the next assay: CD40, CD40 (gene 958)
As to the kind of experiment: BSK_LPS_CD40: BioMAP Diversity Plus: LPS Assay for CD40 Biomarker Activity (AID 2283076). The following applies: primary human HUVEC with PBMC; actives raise or lower the signal. A digest of the protocol:
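In the LPS system of human endothelial cells with peripheral blood mononuclear cells, CD40 levels were read by ELISA 24 h post-treatment. Signal changes in either direction were fitted against the DMSO baseline, with parallel SRB protein staining.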

Read-out in assay [6]: E-selectin (Homo sapiens) (UniProt P16581)
As to the kind of experiment: BSK_LPS_Eselectin: BioMAP Diversity Plus: LPS Assay for Eselectin Biomarker Activity (AID 2283077). The following applies: primary human HUVEC with PBMC; actives raise or lower the signal. An outline of the steps:
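E-selectin ELISA on LPS-stimulated endothelial cell/PBMC co-cultures, read 24 h post-treatment; gains and losses fitted against DMSO. Parallel SRB staining (0.1% SRB after 10% TCA fixation, 560 nm) flags overt cytotoxicity.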

Read-out in assay [7]: Interleukin-8 (IL8), CXCL8 (gene 3576)
As to the kind of experiment: BSK_LPS_IL8: BioMAP Diversity Plus: LPS Assay for Interleukin-8 (IL8) Biomarker Activity (AID 2283078). The following applies: primary human HUVEC with PBMC; actives raise or lower the signal. An outline of the steps: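 ELISA read-out of IL-8 after 24 h chemical treatment of LPS-activated endothelial/PBMC human primary co-cultures. Changes either up or down relative to DMSO; overt cytotoxicity checked by sulforhodamine B staining in parallel wells.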

Assay [8] can be described thus: BSK_LPS_SRB: Viability Assessment in the BioMAP Diversity Plus: LPS Assay (AID 2283079).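 Note: total protein by sulforhodamine B absorbance as a cytotoxicity measure; measured one day after compound addition; fitted in both directions against DMSO so loss or gain of signal counts.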 To be noted: primary human HUVEC with PBMC. An outline of the steps:
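SRB viability endpoint: cells fixed with 10% TCA, stained with 0.1% SRB, read at 560 nm, 24 h post-dose. HUVEC/PBMC co-culture; signal change in either direction scored relative to DMSO.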

Read-out in assay [9]: Interleukin-1 alpha (IL1a), IL1A (gene 3552)
As to the kind of experiment: BSK_LPS_IL1a: BioMAP Diversity Plus: LPS Assay for Interleukin-1 alpha (IL1a) Biomarker Activity (AID 2283080). To be noted: primary human HUVEC with PBMC; actives raise or lower the signal. An outline of the steps:
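Readout is IL-1a level by ELISA, 24 h post-dose, fitted as gain or loss relative to DMSO. System: LPS-activated human primary co-culture of vascular endothelium and peripheral blood mononuclear cells, with parallel SRB total-protein cytotoxicity.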

The structures appear in SMILES notation. Activity calls are given as the source filed them. Rule for the calls: active = hit-call score of the fitted dose curve at least 0.9, where 1 is the maximum; inactive = score below 0.9.

E-selectin (Homo sapiens), sequence (P16581 whole entry, looked up): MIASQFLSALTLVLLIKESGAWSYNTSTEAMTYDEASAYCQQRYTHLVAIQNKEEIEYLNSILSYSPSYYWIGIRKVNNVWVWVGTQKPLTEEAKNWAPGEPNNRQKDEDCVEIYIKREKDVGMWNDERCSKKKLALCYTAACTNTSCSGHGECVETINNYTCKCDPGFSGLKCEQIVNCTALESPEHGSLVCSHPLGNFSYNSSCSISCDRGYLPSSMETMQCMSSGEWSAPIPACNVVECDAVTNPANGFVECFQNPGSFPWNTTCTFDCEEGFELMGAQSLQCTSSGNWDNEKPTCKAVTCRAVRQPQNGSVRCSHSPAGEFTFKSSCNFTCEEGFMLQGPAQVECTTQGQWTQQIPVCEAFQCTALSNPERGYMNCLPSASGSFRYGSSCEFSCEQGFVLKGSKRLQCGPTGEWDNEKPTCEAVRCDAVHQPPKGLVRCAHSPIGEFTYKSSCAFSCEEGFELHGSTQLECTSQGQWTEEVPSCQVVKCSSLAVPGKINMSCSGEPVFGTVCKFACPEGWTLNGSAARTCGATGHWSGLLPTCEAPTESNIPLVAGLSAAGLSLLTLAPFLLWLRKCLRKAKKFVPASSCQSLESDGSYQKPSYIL

Turning to `COCCOC[C@H](CC1(C(=O)NC2CCC(C(=O)O)CC2)CCCC1)C(=O)Oc1ccc2c(c1)CCC2` (stereo not given in full), the outcome in assay [1] was “inactive”; in [2], “inactive”; in [3], “inactive”; in [4], “inactive”; in [5] it was “inactive”; in the assay with CD40, CD40 (gene 958), “inactive”. The result in assay [6], in assay [7], in assay [8] and in assay [9] was inactive.
In the case of `O=[N+]([O-])C(CO)(CO)CO`, the outcome in [1] is “inactive”; in [2], “inactive”; in assay [3], “inactive”; in [4] it was “inactive”; in [5], “inactive”; with CD40, CD40 (gene 958) it was “inactive”. The outcome in assay [6], in assay [7], in assay [8] and in assay [9] was inactive.
Consider `Oc1ccc2ccccc2c1N=Nc1ccccc1`, for which the figures for the AC50 in assay [1], in [2] and in assay [4] were 3.97 µM (active), 6.33 µM (active) and 3.97 µM (active), respectively. The outcome in assay [3] is “inactive”; in assay [5], “inactive”; with CD40, CD40 (gene 958), “inactive”; in [6], “inactive”; in [7], “inactive”; in [8] it was “inactive”. In [9], the result was inactive.
Consider `CCCCN(CCCC)CCCC`, for which the outcome is “inactive” in [1]; “inactive” in assay [2]; “inactive” in assay [3]; “inactive” in [4]; “inactive” in assay [5]; “inactive” with CD40, CD40 (gene 958). Moreover, the result in [6], in assay [7], in assay [8] and in [9] was inactive.
In the case of `CCCCOC(=O)CCCCCCCCC(=O)OCCCC`, the outcome in [1] is “inactive”; in assay [2], “inactive”; in assay [3] it was “inactive”; in assay [4] it was “inactive”; in assay [5] it was “inactive”; in the assay with CD40, CD40 (gene 958) it was “inactive”. In addition, the result in assay [6], in [7], in assay [8] and in assay [9] was inactive.
As for `CN[C@H]1CC[C@@H](c2ccc(Cl)c(Cl)c2)c2ccc(S(N)(=O)=O)cc21`, the AC50 is 25.3 µM (active) in [1]; 19.9 µM (active) in [2]; 14.9 µM (active) in [3]; 20.9 µM (active) in assay [4]; 18.6 µM (active) in assay [5]; 20 µM (active) with CD40, CD40 (gene 958). For the same compound, the AC50 is 30.5 µM (active) in assay [6], 20 µM (active) in assay [7], 26.6 µM (active) in [8] and 24.1 µM (active) in assay [9].
As for `O=C(OCCCCCOC(=O)c1ccccc1)c1ccccc1`, the outcome in assay [1] is “inactive”; in assay [2], “inactive”; in assay [3] it was “inactive”; in assay [4], “inactive”; in assay [5], “inactive”; with CD40, CD40 (gene 958), “inactive”. For the same compound, the outcome in assay [6], in assay [7], in [8] and in [9] was inactive.
Turning to `O=C(N[C@@H](Cc1ccccc1)[C@@H](O)C(=O)N1C[C@@H](O)[C@@H](O)C1)c1cc2cc(Cl)ccc2[nH]1`, in [1], the AC50 was 11.9 µM (active). The outcome in assay [2] is “inactive”; in [3] it was “inactive”; in [4] it was “inactive”; in assay [5], “inactive”; with CD40, CD40 (gene 958) it was “inactive”; in [6], “inactive”. In addition, the outcome in [7], in assay [8] and in assay [9] was inactive.
Take `C[C@]12C=CC(=O)C=C1CC[C@@H]1[C@@H]2C(=O)C[C@@]2(C)[C@H]1CC[C@]2(O)C(=O)CO`: the outcome in [1] is “inactive”; in assay [2] it was “inactive”; in [3] it was “inactive”; in assay [4], “inactive”; in assay [5] it was “inactive”; in the assay with CD40, CD40 (gene 958), “inactive”. Besides, the outcome in [6], in assay [7], in assay [8] and in [9] was inactive.
Regarding `CC(=O)OCCOCCOCCOC(C)=O`, the outcome in [1] is “inactive”; in [2] it was “inactive”; in assay [3], “inactive”; in [4], “inactive”; in assay [5], “inactive”; in the assay with CD40, CD40 (gene 958) it was “inactive”. The result in assay [6], in [7], in [8] and in assay [9] was inactive.
In the case of `CCOC(=O)CCC(=O)OCC`, the outcome in assay [1] was “inactive”; in [2], “inactive”; in [3] it was “inactive”; in assay [4], “inactive”; in assay [5], “inactive”; with CD40, CD40 (gene 958) it was “inactive”. Moreover, the result in assay [6], in assay [7], in [8] and in [9] was inactive.
On to `NCC1(Cc2noc(=O)[nH]2)CCCCC1`, for which the outcome in assay [1] was “inactive”; in [2], “inactive”; in assay [3] it was “inactive”; in assay [4], “inactive”; in assay [5], “inactive”; with CD40, CD40 (gene 958), “inactive”. The result in assay [6], in [7], in assay [8] and in [9] was inactive.
Consider `Cc1ccc(C)c(O)c1C`, for which the outcome in assay [1] is “inactive”; in assay [2], “inactive”; in [3] it was “inactive”; in [4] it was “inactive”; in assay [5], “inactive”; with CD40, CD40 (gene 958), “inactive”. The outcome in assay [6], in assay [7], in assay [8] and in assay [9] was inactive.
As for `CCCCc1ccc2c(n1)[C@@H](c1ccc(OC)cc1C[C@H](C)C(=O)O)[C@H](C(=O)O)[C@H]2c1ccc2c(c1)OCO2`, the outcome in [1] was “inactive”; in assay [2], “inactive”; in assay [3] it was “inactive”; in assay [4] it was “inactive”; in [5] it was “inactive”; with CD40, CD40 (gene 958), “inactive”. Besides, the result in assay [6], in [7], in assay [8] and in assay [9] was inactive.
As to `COc1ccc2c(c1)c(CC(=O)O)c(C)n2C(=O)c1ccc(Cl)cc1`, the outcome is “inactive” in assay [1]; “inactive” in [2]; “inactive” in assay [3]; “inactive” in assay [4]; “inactive” in assay [5]; “inactive” with CD40, CD40 (gene 958). The outcome in [6], in assay [7], in assay [8] and in assay [9] was inactive.
Consider `COc1cc(C=O)ccc1O`, for which the outcome in assay [1] is “inactive”; in assay [2], “inactive”; in assay [3] it was “inactive”; in assay [4], “inactive”; in assay [5] it was “inactive”; with CD40, CD40 (gene 958), “inactive”. The outcome in assay [6], in [7], in [8] and in [9] was inactive.
Take `NS(=O)(=O)c1cc2c(cc1Cl)NCNS2(=O)=O`: the outcome in assay [1] is “inactive”; in assay [2] it was “inactive”; in assay [3], “inactive”; in assay [4], “inactive”; in [5], “inactive”; with CD40, CD40 (gene 958), “inactive”. Besides, the outcome in assay [6], in [7], in assay [8] and in assay [9] was inactive.
Turning to `C=CCOC(=O)c1ccccc1C(=O)OCC=C`, the outcome in assay [1] was “inactive”; in assay [2] it was “inactive”; in [3] it was “inactive”; in [4], “inactive”; in assay [5], “inactive”; with CD40, CD40 (gene 958), “inactive”. In addition, the outcome in assay [6], in assay [7], in [8] and in assay [9] was inactive.
As to `COCCOCCOC`, the outcome in assay [1] is “inactive”; in assay [2], “inactive”; in assay [3], “inactive”; in assay [4], “inactive”; in assay [5], “inactive”; in the assay with CD40, CD40 (gene 958), “inactive”. The result in [6], in assay [7], in assay [8] and in assay [9] was inactive.
Consider `CCCCCCCCCCCC(=O)OC`, for which the outcome in [1] is “inactive”; in [2] it was “inactive”; in assay [3], “inactive”; in assay [4], “inactive”; in [5], “inactive”; with CD40, CD40 (gene 958), “inactive”. The result in assay [6], in assay [7], in [8] and in assay [9] was inactive.
Turning to `Nc1ccc(S(=O)(=O)c2ccc(N)cc2)cc1`, the outcome in assay [1] is “inactive”; in assay [2], “inactive”; in assay [3], “inactive”; in assay [4], “inactive”; in assay [5], “inactive”; in the assay with CD40, CD40 (gene 958), “inactive”. For the same compound, the result in assay [6], in assay [7], in assay [8] and in [9] was inactive.

These data come from PubChem BioAssay (EPA / NIEHS).
